VDR inh = inhibitors of human vitamin D receptor; Potency, µM, for the others: max response, negative = inhibition, actives largely listed as inhibitors; P11473; VDR-SRC2-3 peptide fluorescence polarization, 2 h; hit rate 0.93% among 400,000; further: potency means the concentration at half of the fitted maximal effect
Target sequence (P11473 whole entry, looked up): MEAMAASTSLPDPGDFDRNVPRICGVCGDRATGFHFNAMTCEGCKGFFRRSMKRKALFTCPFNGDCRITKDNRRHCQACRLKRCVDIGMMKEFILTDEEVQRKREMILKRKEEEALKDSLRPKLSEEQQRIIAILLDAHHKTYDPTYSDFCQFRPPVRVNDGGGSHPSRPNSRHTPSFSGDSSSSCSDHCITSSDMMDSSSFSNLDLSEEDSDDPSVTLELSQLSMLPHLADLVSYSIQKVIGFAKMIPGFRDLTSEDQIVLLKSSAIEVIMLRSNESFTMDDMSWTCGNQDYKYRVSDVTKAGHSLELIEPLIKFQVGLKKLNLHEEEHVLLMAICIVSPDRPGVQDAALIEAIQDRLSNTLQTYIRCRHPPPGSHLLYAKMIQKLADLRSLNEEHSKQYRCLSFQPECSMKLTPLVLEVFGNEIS
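Two reagent solutions held at 4 deg C in the dark were dispensed, compounds pinned at 23 nl, and the mixture incubated 2 h at room temperature. Read-out: fluorescence polarization of VDR–SRC2-3 peptide binding.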
PLK1 PBD inh = inhibitors of human PLK1 polo-box domain binding | Plk1 PBD binding of FITC phosphopeptide, fluorescence polarization | Potency, µM, for the others: max response, negative = inhibition, actives largely listed as inhibitors | hit rate 2.8% among 360,000; further: potency means the concentration at half of the fitted maximal effect; series mostly up to about 57 µM; nearly all actives have a fitted effect of over 65% in size
CCT chaperon mod = cytosolic chaperonin activity modulation. purified chaperonin ATPase assay, HTRF ADP detection, 30 min. activity change, % (concentration not given with the values), hits read low. hit rate 0.3% among 360,000. AID 651819; in the data active means activity change below about -30%
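Nucleotide hydrolysis assay: TRiC at 20–40 nM final (set by batch activity) with 10 uM ATP, 30 min at 37 °C, in presence of 76 uM compound. Detection by competitive ADP HTRF, 30 min ambient.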
Sfp inh = inhibitors of Bacillus subtilis Sfp phosphopantetheinyl transferase; hit rate 3.5% among 310,000; Biochemical Sfp PPTase activity, qHTS; Q9F4F7; Potency, µM, inactives show largest response in the series, negative = inhibition, usual class: inhibitors; AID 1490;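 further: the enzyme is Sfp with the accession as filed and its product quenches rhodamine fluorescence; potency means the concentration at half of the fitted maximal effect; 0% = enzyme reaction without inhibitor and -100% = no enzyme wells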
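With Hepes-Na pH 7.6 buffer containing 10 mM MgCl2, Sfp (15 nM) modified BHQ-2-YbbR (12.5 uM) using rhodamine-CoA (5 uM). Two reads 30 minutes apart at 525/598 nm yielded each well's rate.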
Mm-Cpn inhibitor = inhibitors of Methanococcus maripaludis chaperonin TRiC (MmCpn). purified Mm-Cpn ATPase, ADP Transcreener TR-FRET. Potency, µM (series often up to 76.9 µM), inactives show at the top dose activity, negative = inhibition, actives largely listed as inhibitors. hit rate 0.031% among 330,000. AID 504842; further: potency means the concentration at half of the fitted maximal effect; nearly all actives have a fitted effect of over 80% in size
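Purified archaeal chaperonin (25 nM final) was preincubated with compound for 10 min at 37°C, then ATP (10 uM final) was added for 30 min at 37°C in Tris pH 7.4/KCl/MgCl2/DTT buffer. ADP was quantified by HTRF Transcreener TR-FRET.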
G9a inh = inhibitors of human histone lysine methyltransferase G9a | Potency, µM (highest dose often 102 µM), inactives show at the top dose activity, negative = inhibition, most hits filed as inhibitors | hit rate 8.8% among 350,000 | G9a H3K9 monomethylation, AlphaScreen, 2 h | Q96KQ7; further: potency means the concentration at half of the fitted maximal effect; nearly all actives have a fitted effect of over 75% in size
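Methyltransferase reactions run at room temperature for 2 h (20 nM enzyme, 500 nM biotin-H3K9 peptide, 20 uM SAM) after a 15 min compound preincubation; product detected by AlphaScreen beads and anti-H3K9me1 antibody.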
The depositor's hits bear a star; ? = inconclusive; / = no result given; [ ] = another dose, or the depositor's remark. The list is not random: actives were taken first. Their share in the collection is about 10%. Unless noted, the call rests on the fitted dose curve; in most records, active means well fitted curve in the direction sought with a large enough effect; inconclusive means small, poorly fitted or top-dose-only effect, or another doubt; inactive means no such curve, though single readings can be large; an effect the other way counts as inactive or inconclusive. Unless noted, on the % scale 0 is the no-effect control and ±100 the full control effect.

SMILES	VDR inh	PLK1 PBD inh	CCT chaperon mod	Sfp inh	Mm-Cpn inhibitor	G9a inh
Cc1cc(C)cc(N=C2SC(CC(=O)Nc3ccccc3)C(=O)N2CCN2CCOCC2)c1 (stereo unspecified)	-10%	-1%	3	3%	-1%	50µM*
O=C(/C=C/c1ccccc1)NCc1ccco1	19%	-6%	1	7%	1%	?
Cc1ccc(NC(=O)C2CCCN(S(=O)(=O)c3c(C)n[nH]c3C)C2)c(C)c1 (stereo unspecified)	?	/	/	/	/	1%[59 µM]
CC(=O)Nc1ccc(NC(=O)COC(=O)c2ccccc2SCC(=O)N2CCCC2)cc1	11%	-20%	1	/	-4%	18µM*
O=C(Nc1ccc(F)cc1)C1CC(=O)n2ncnc2N1 (stereo unspecified)	-16%	-3%	-2	21%	2%	-1%
Cc1cccc(C)c1NC(=O)CN(C)S(=O)(=O)c1ccc2c(c1)n(C)c(=O)c(=O)n2C	7%	/	/	/	/	3%[59 µM]
COc1ccc(N2CCC(CNC(=S)Nc3c(C)cc(C)cc3C)C2)cc1 (stereo unspecified)	-8%	12µM*	0	?	-2%	?
N#Cc1ccc(NC(=O)c2ccc3c(c2)nnn3C2CCCC2)cc1	2%	/	/	/	/	-6%[59 µM]
Cn1nnnc1SCC1=C(C(=O)O)N2C(=O)C(NC(=O)Cn3nc(C(F)F)cc3C3CC3)C2SC1 (stereo unspecified)	-23%	-21%	-3	-19%	-1%	?
COc1ccc(CSCCc2n[nH]c(=S)n2-c2ccccc2)cc1	-16%	-15%	-3	-29%	-3%	?
COc1ccc(N2CCN(C(=O)c3cccc(N4C(=O)C5C6C=CC(C6)C5C4=O)c3)CC2)cc1 (stereo unspecified)	-13%	0%	-1	12%	2%	-37%[59 µM]
Cc1ccc(NC(=O)CSc2nc3ccccc3n2CC(=O)N2CCC(C)CC2)cc1C	-15%	/	/	/	/	3%[59 µM]
COc1ccc(C)cc1NS(=O)(=O)c1ccc2c3c(cccc13)C(=O)N2	-114%	/	/	/	/	-37%[59 µM]
Cc1ccc(Cl)cc1N1CCN(C(=O)CSc2nnc3n2C(C)(C)Cc2ccccc2-3)CC1	2%	-8%	-8	6%	-2%	8.9µM*
C[N+](C)(CCCOc1ccccc1)c1ccccc1	-5%	/	/	37%	/	6%[21.5 µM]
COCCCNC(=S)Nc1cc(C)c(C)cc1C	-5%	-8%	1	21%	0%	?
O=c1[nH]c(=S)[nH]c2c1C(c1ccc(Br)cc1)c1c([nH]c(=S)[nH]c1=O)O2	89µM*	6µM*	3	45µM*	5%	1.6µM*
O=C(c1c[nH]c(C(=O)C(Cl)(Cl)Cl)c1)c1c(F)cccc1F	?	5.3µM*	0	-1%	2%	-41%
O=C(Nc1ccc(N2CCN(C(=O)c3ccccc3)CC2)cc1)c1cc2ccccc2o1	-1%	0%	-3	8%	-2%	9%[59 µM]
CCN(CC)C(=O)CSc1nc(-c2cccs2)cc(-c2cccs2)c1C#N	?	12µM*	-4	7.9µM*	?	4µM*
CC1(C)CC(=O)C2=C(C1)OC1=C(C(=O)CC(C)(C)C1)C2c1cccc([N+](=O)[O-])c1	/	4%	0	/	/	/
O=C(CSc1n[nH]c(-c2ccccc2)n1)Nc1ccccc1O	5%	-4%	1	9%	-1%	50µM*
CCCNC(=O)OC[C@@H]1O[C@H](CCO/N=C(\C)CCC(=O)OC[C@@H]2O[C@H](c3ccccc3)C=C[C@@H]2Oc2ccc(OC)cc2)C=C[C@@H]1Oc1ccc(OC)cc1	/	/	/	11%	/	/
O=C(CCN1C(=O)/C(=C\c2ccccc2)SC1=S)Nc1ccc(C(=O)O)cc1	-1%	-15%	1	5%	3%	?
Cc1ccc(N2CC(C(=O)Nc3nnc(SCCN4CCOCC4)s3)CC2=O)cc1 (stereo unspecified)	1%	-8%	1	27%	-4%	?
COc1cc(C(=O)NNC(=S)NCc2ccco2)cc(OC)c1OC	3%	-3%	0	25%	-1%	56µM*
Cc1ccc(C)c(S(=O)(=O)ON2C(=O)c3ccccc3C2=O)c1	20µM*	2.7µM*	-4	18µM*	-2%	7.9µM*
COc1cc(NC(=O)c2ccccc2)c(OC)cc1NC(=O)CN1C(=O)N(C)C2(CCCCC2)C1=O	-3%	-6%	0	/	1%	79µM*
O=C(O)c1ccccc1C(=O)N1N=C2/C(=C/c3cccc([N+](=O)[O-])c3)CCCC2C1c1cccc([N+](=O)[O-])c1 (stereo unspecified)	-4%	67µM*	-1	-16%	1%	50µM*
O=C(COC(=O)c1ccccc1O)NCCCc1ccccc1	-7%	30µM*	-4	-9%	1%	-32%
